Measurements taken from paper PMC8159961, “Exploring protein hotspots by optimized fragment pharmacophores” (Nature Communications, 2021).

target: thrombin (human, UniProt P00734); assay: primary screen, binary call; higher = more effect of the substance; parameters: screenings were carried out in duplicate in one independent experiment; conditions: 200 µM
Protocol: Protease inhibitory assays were performed in transparent microtiter plates in a final volume of 200 µL with the use of chromogenic substrates. The reaction rates in the absence and in the presence of the inhibitor were measured; screenings were carried out in duplicate in one independent experiment and Ki values were determined in triplicate in two independent experiments.

**Q.** O=C1CSC(Nc2ccc(F)cc2)=N1 was tested. Which Thrombin did it give?
**A.** Its Thrombin is 0 (inactive).

**Q.** For c1ccc2c(N3CCNCC3)ccnc2c1, which Thrombin is on record?
**A.** The Thrombin was 0 (inactive).

**Q.** How did the Thrombin turn out when c1ccc2sc(N3CCNCC3)nc2c1 was run?
**A.** The Thrombin was 0 (inactive).

**Q.** COc1ccccc1N1CCNCC1 was tested. Which Thrombin did it give?
**A.** Its Thrombin is 0 (inactive).

**Q.** With COc1ccc(C2=CCNCC2)cc1 as the molecule, how does the Thrombin read?
**A.** Its Thrombin is 0 (inactive).

**Q.** Cn1nc(C(F)(F)F)cc1O was tested. Which Thrombin did it give?
**A.** Its Thrombin is 0 (inactive).

**Q.** How did the Thrombin turn out when Brc1ccc(-c2ccon2)cc1 was run?
**A.** Its Thrombin is 0 (inactive).

**Q.** Nc1ccc(SC(F)F)cc1 was tested. Which Thrombin did it give?
**A.** The Thrombin was 0 (inactive).

**Q.** With O=c1ccc2c([nH]1)CCCC2 as the molecule, how does the Thrombin read?
**A.** Its Thrombin is 0 (inactive).

**Q.** Which Thrombin does the source give for COc1ccccc1CC1CCNCC1.Cl here?
**A.** Its Thrombin is 0 (inactive).

**Q.** How did the Thrombin turn out when COc1ccc(CN2CCNCC2)cc1F was run?
**A.** The Thrombin was 0 (inactive).

**Q.** NC(c1ccccc1)c1ccccc1 was tested. Which Thrombin did it give?
**A.** The Thrombin was 0 (inactive).

**Q.** Which Thrombin does the source give for COc1cccc(NC2=NCCCCC2)c1 here?
**A.** The Thrombin was 0 (inactive).

**Q.** How did the Thrombin turn out when Cn1c(CO)nc2ccccc21 was run?
**A.** The Thrombin was 0 (inactive).

**Q.** Which Thrombin does the source give for CC(=O)c1sc(-c2ccc(O)cc2)nc1C here?
**A.** Its Thrombin is 1 (active).

**Q.** Which Thrombin does the source give for CCc1nccn1CC(=O)O here?
**A.** Its Thrombin is 0 (inactive).

**Q.** Cc1cc(N)no1 was tested. Which Thrombin did it give?
**A.** The Thrombin was 0 (inactive).

**Q.** With Oc1cnc(-c2ccccc2)nc1 as the molecule, how does the Thrombin read?
**A.** The Thrombin was 0 (inactive).

**Q.** For Cc1cc(-c2ccccc2)n[nH]1, which Thrombin is on record?
**A.** Its Thrombin is 0 (inactive).

**Q.** For O=c1[nH]c2c(s1)CCC2, which Thrombin is on record?
**A.** The Thrombin was 0 (inactive).

**Q.** Which Thrombin does the source give for COC(=O)c1c(C)nc(C2CC2)[nH]c1=O here?
**A.** Its Thrombin is 0 (inactive).

**Q.** Which Thrombin does the source give for CC1CCc2sc(C(=O)O)cc2C1 (stereo not shown) here?
**A.** The Thrombin was 1 (active).

**Q.** With O=C(O)c1ccc(CN2CCOCC2)cc1 as the molecule, how does the Thrombin read?
**A.** Its Thrombin is 0 (inactive).

**Q.** Which Thrombin does the source give for Cc1ccc(-c2ccc(O)cc2)cc1 here?
**A.** The Thrombin was 0 (inactive).

**Q.** With O=C1CCCc2occc21 as the molecule, how does the Thrombin read?
**A.** The Thrombin was 0 (inactive).

**Q.** O=C1CNCCN1c1ccccc1 was tested. Which Thrombin did it give?
**A.** The Thrombin was 0 (inactive).

**Q.** Which Thrombin does the source give for c1ccc2oc(C3CCCNC3)nc2c1 (stereo not shown) here?
**A.** Its Thrombin is 0 (inactive).

**Q.** O=C1NC2(CCCC2)Nc2ccccc21 was tested. Which Thrombin did it give?
**A.** The Thrombin was 0 (inactive).

**Q.** Which Thrombin does the source give for C1=C[C@H]2O[C@@H]1c1ccccc12 here?
**A.** The Thrombin was 0 (inactive).

**Q.** With Cc1ccc(C)n1Cc1ccccc1Cl as the molecule, how does the Thrombin read?
**A.** The Thrombin was 0 (inactive).

**Q.** For Oc1ccc(-n2cncn2)cc1, which Thrombin is on record?
**A.** The Thrombin was 0 (inactive).

**Q.** With Cc1cnc(C(F)(F)F)cn1 as the molecule, how does the Thrombin read?
**A.** The Thrombin was 0 (inactive).

**Q.** With Oc1ccc(C2CCNCC2)cc1 as the molecule, how does the Thrombin read?
**A.** Its Thrombin is 0 (inactive).

**Q.** With O=C1CCN(c2ccccn2)CC1 as the molecule, how does the Thrombin read?
**A.** Its Thrombin is 0 (inactive).

**Q.** With CCN(CC)c1cccc(C)c1 as the molecule, how does the Thrombin read?
**A.** Its Thrombin is 0 (inactive).

**Q.** For Clc1ccc2nnnn2n1, which Thrombin is on record?
**A.** The Thrombin was 0 (inactive).

**Q.** Which Thrombin does the source give for FC1(F)CNCC(F)(F)O1 here?
**A.** The Thrombin was 0 (inactive).

**Q.** Which Thrombin does the source give for Oc1ccccc1N1CCCCC1 here?
**A.** Its Thrombin is 0 (inactive).

**Q.** Which Thrombin does the source give for CN1CC(=O)NC1=O here?
**A.** Its Thrombin is 0 (inactive).

**Q.** CC1C(=O)NC(=O)N1c1ccc(Cl)cc1 (stereo not shown) was tested. Which Thrombin did it give?
**A.** Its Thrombin is 0 (inactive).
